# Test results from PubChem BioAssay.
# Where “and” joins values, the source holds several entries; their conditions need not be identical. Equal entries are not always repeated. Results filed as inconclusive are left out. Calls of active or inactive are those of the source. Unless noted, the limit is not given here; nearly all actives have AC50 up to about 26 µM.
# How the values were obtained:
# [1] = tested on: Neuropilin-2 / VEGF-C interaction (human); test: inhibitors of NRP2–VEGF-C binding, biochemical, microplate binding format, z-score (AID 743281; call rule not given here); settings: microplate NRP2/VEGF-C binding assay; stronger effect = lower value
# [2] = growth inhibition of DIPG glioma cells, dose response, cell-based, SU-DIPG-XVII, MIPE5.0, CellTiter-Glo, qHTS (AID 1347060); settings: SU-DIPG-XVII viability, CellTiter-Glo ATP luminescence
# [3] = growth inhibition of DIPG glioma cells, dose response, cell-based, SU-DIPG-XIII, MIPE4.0, CellTiter-Glo, qHTS (AID 1347061; cut-off not given, nearly all actives have AC50 up to about 37 µM;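 also: cells exposed to compound for 48 hours before readout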); settings: SU-DIPG-XIII viability, CellTiter-Glo ATP luminescence
# [4] = growth inhibition of DIPG glioma cells, dose response, cell-based, JHH-DIPG-1, MIPE4.0, CellTiter-Glo, qHTS (AID 1347062; cut-off not given, nearly all actives have AC50 up to about 27 µM); settings: JHH-DIPG-1 viability, CellTiter-Glo ATP luminescence
# [5] = growth inhibition of DIPG glioma cells, dose response, cell-based, SU-DIPG-IV, MIPE4.0, CellTiter-Glo, qHTS (AID 1347063; cut-off not given, nearly all actives have AC50 up to about 30 µM;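 also: compound exposure lasted 48 hours before the viability readout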); settings: SU-DIPG-IV viability, CellTiter-Glo ATP luminescence
# [6] = growth inhibition of DIPG glioma cells, dose response, cell-based, SU-DIPG-XIII, MIPE5.0, CellTiter-Glo, qHTS (AID 1347064; cut-off not given, nearly all actives have AC50 up to about 23 µM); settings: SU-DIPG-XIII viability, CellTiter-Glo ATP luminescence
# [7] = viability loss in pontine glioma line – cell-based, SU-DIPG-XXV, MIPE5.0, CellTiter-Glo, qHTS, dose response (AID 1347065); settings: CellTiter-Glo ATP luminescence;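 also: cells exposed to compound for 48 hours before ATP readout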
# [8] = SU-DIPG-VI glioma cell viability, MIPE4.0 library, CellTiter-Glo luminescence, qHTS (AID 1347066; cut-off not given, nearly all actives have AC50 up to about 30 µM;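 also: cells exposed to compound for 48 hours before readout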); settings: CellTiter-Glo ATP luminescence
# [9] = JHH-DIPG-1 glioma cell viability, MIPE5.0 library, CellTiter-Glo luminescence, qHTS (AID 1347067); settings: JHH-DIPG-1 glioma viability, CellTiter-Glo ATP luminescence;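 also: cells exposed to compound for 48 hours before readout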
# [10] = SU-DIPG-XXV glioma cell viability, MIPE5.0 library, qHTS (AID 1347068; cut-off not given, nearly all actives have IC50 up to about 30 µM)
# [11] = phospholipid biosynthesis inhibitors in animal cells, primary screen, cell-based, LOPAC library, screen 4 (AID 1347384; call rule not given here); settings: phospholipid biosynthesis inhibition screen, at 10 µM
# [12] = viability rescue of complex I mutant cybrids, primary screen, cell-based, galactose medium, ATP luminescence (AID 1645843;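 active = z-score of at least 1.8 in each of two replicates, scored against plate mean and spread of sample wells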;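 also: positive z means more ATP and so rescue of galactose-driven cybrid death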); settings: complex I mutant cybrid cells, 72 h, stronger effect = higher value
# [13] = LFS_MB_P medulloblastoma growth inhibition, cell-based, chromothripsis tumors, cisplatin or BGB combos (AID 1671449; in the data active = inhibition above about 80%;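 also: cells exposed for 96 hours; 0% = vehicle DMSO and 100% = killing by high DMSO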); settings: LFS_MB_P medulloblastoma cells
# [14] = HDN33 neuroblastoma growth inhibition, cell-based, chromothripsis tumors, cisplatin or BGB combos (AID 1671450; in the data active = inhibition above about 80%;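 also: cells exposed to compound for four days; 0% = vehicle DMSO and 100% = cell killing by high DMSO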); settings: HDN33 neuroblastoma cells, stronger effect = higher value
# [15] = ICB984 medulloblastoma cell growth inhibition, synergistic combos for chromothripsis tumors, cisplatin or BGB combos (AID 1671451; call rule not given here;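 also: cells exposed for 96 hours before readout; 0% = vehicle DMSO and 100% = killing by high DMSO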); settings: ICB984 medulloblastoma cells, drug combinations, stronger effect = higher value
# [16] = HTB85 osteosarcoma cell growth inhibition, synergistic combos for chromothripsis tumors, BGB or cisplatin IC20 combos (AID 1671453; in the data active = inhibition above about 80%;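 also: cells exposed for 96 hours before readout; 0% = vehicle DMSO and 100% = high DMSO killing control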); settings: HTB85 osteosarcoma cells, drug combinations, stronger effect = higher value
# [17] = MDA-MB-436 breast carcinoma cell growth inhibition, synergistic combos for chromothripsis tumors, BGB or cisplatin combos (AID 1671458; call rule not given here;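 also: cells exposed for 96 hours; 0% = vehicle DMSO and 100% = killing by high DMSO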); settings: MDA-MB-436 breast carcinoma growth inhibition, drug combinations, stronger effect = higher value
# [18] = growth inhibition of BT084 medulloblastoma cells, cell-based, ICGC_MB145, cisplatin and BGB IC40 combos (AID 1671461; in the data active = inhibition above about 80%;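 also: cells exposed to drugs for 96 hours; 0% = vehicle DMSO and 100% = high DMSO full killing control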); settings: drug combinations, stronger effect = higher value
# [19] = modifiers of HSF1 nuclear foci, imaging, Selleck Cancer Library (AID 1347162; in the data active = plate-normalised HSF1 focus index below about 0.46); settings: human cells, at 10 µM; SSMD: measured here: HSF1 foci SSMD mean; cell count: measured here: cell number; plate-normalised HSF1 focus index: stronger effect = lower value
# [20] = biological target: NAD(+) hydrolase SARM1 (Homo sapiens) (UniProt Q6SZW1); test: SARM1 TIR NADase inhibitors, cell lysate, NAD-Glo luminescence (AID 1508614;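 active = compound whose remaining NAD level is above about 45 nM, limit read from the data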;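 also: higher remaining NAD means stronger inhibition of SARM1 NADase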); settings: SAM-TIR HEK293T lysate NADase, at 1 µM, stronger effect = higher value
# NAD(+) hydrolase SARM1 (Homo sapiens), sequence (Q6SZW1 whole entry, looked up): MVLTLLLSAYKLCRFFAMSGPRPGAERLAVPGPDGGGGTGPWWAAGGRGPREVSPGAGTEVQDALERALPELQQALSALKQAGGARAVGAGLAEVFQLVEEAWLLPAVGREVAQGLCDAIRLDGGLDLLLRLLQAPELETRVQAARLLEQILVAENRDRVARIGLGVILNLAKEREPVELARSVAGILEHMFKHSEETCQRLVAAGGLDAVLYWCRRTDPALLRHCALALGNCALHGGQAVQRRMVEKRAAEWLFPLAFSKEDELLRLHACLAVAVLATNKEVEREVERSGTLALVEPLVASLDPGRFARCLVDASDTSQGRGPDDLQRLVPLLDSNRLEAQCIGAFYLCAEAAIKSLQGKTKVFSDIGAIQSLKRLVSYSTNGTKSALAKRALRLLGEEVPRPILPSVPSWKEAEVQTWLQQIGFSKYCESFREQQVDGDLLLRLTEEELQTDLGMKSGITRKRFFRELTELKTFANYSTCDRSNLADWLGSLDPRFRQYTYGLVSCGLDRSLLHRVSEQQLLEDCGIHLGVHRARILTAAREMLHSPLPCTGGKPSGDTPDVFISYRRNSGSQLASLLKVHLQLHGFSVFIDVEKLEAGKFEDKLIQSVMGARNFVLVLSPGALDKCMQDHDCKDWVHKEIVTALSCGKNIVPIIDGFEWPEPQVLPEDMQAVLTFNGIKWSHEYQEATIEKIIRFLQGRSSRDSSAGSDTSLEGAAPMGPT
smiles,measurement,setting,value
O=c1[nH]c(=O)n(C2CCCO2)cc1F (stereo unspecified),z-score,[1],-1.02 (inactive)
same,outcome,[2],inactive
same,outcome,[3],inactive
same,outcome,[4],inactive
same,outcome,[5],inactive
same,outcome,[6],inactive
same,outcome,[7],inactive
same,outcome,[8],inactive
same,outcome,[9],inactive
same,outcome,[10],inactive
same,outcome,[11],inactive
same,z-score,[12],1.17 (inactive) and 0.3 (inactive)
same,inhibition,"[13]; at 0.5 µM, stronger effect = higher value",-23.3% (inactive) and -7.12% (inactive)
same,inhibition,"[13]; measured here: combination with BGB IC20, at 0.005 µM",1.7% and -19.8%
same,inhibition,"[13]; measured here: combination with BGB IC40, at 0.005 µM",22.1% and -46.3%
same,inhibition,"[13]; measured here: combination with BGB IC40, at 0.05 µM",39.2% and -46.2%
same,inhibition,"[13]; measured here: combination with cisplatin, at 0.5 µM, stronger effect = higher value",-44.2% and 1.28%
same,inhibition,"[13]; measured here: combination with cisplatin, at 5 µM, stronger effect = higher value",-1.4% and -18.1%
same,inhibition,"[14]; BGB combo, at 5 µM",12.1% and -46.5%
same,inhibition,[14]; at 0.5 µM,9.66% (inactive) and -23% (inactive)
same,inhibition,"[14]; cisplatin combo, at 5 µM",10.3% and -19.4%
same,inhibition,"[14]; measured here: with BGB IC20 combination, at 0.5 µM",23.6% and -35.7%
same,inhibition,"[14]; measured here: with cisplatin IC20 combination, at 0.5 µM",2.46% and -11.5%
same,inhibition,"[14]; single agent, at 5 µM",-7.16% and -34.9%
same,inhibition,"[15]; BGB IC20 combo, at 0.005 µM",-7.2% and -19%
same,inhibition,"[15]; BGB IC40 combo, at 0.005 µM",-14.4% and -20.1%
same,inhibition,"[15]; BGB IC40 combo, at 0.05 µM",3.65% and -15.9%
same,inhibition,[15]; at 0.5 µM,-2.47% (inactive) and -35.6% (inactive)
same,inhibition,"[15]; cisplatin combo, at 0.05 µM",-0.171% and -21.9%
same,inhibition,"[15]; cisplatin combo, at 0.5 µM",-9.38% and -50%
same,inhibition,"[15]; cisplatin combo, at 5 µM",-27.4% and -5.1%
same,inhibition,"[15]; measured here: 5 uM single agent, at 5 µM",1.9% and -33.4%
same,inhibition,[16]; at 0.5 µM,2.38% (inactive) and -13.2% (inactive)
same,inhibition,"[16]; measured here: with BGB IC20, at 0.5 µM",-7.69% and 6.31%
same,inhibition,"[16]; measured here: with BGB IC20, at 5 µM",-1.29% and -14.6%
same,inhibition,"[16]; measured here: with cisplatin IC20, at 0.5 µM",-5.89% and -34.8%
same,inhibition,"[16]; measured here: with cisplatin IC20, at 5 µM",2.69% and -26.3%
same,inhibition,"[16]; single agent, at 5 µM",15.1% and -15%
same,inhibition,[17]; at 0.5 µM,-0.47% (inactive) and -23.2% (inactive)
same,inhibition,"[17]; measured here: BGB combination, at 0.5 µM",-3.41% and -22.4%
same,inhibition,"[17]; measured here: BGB combination, at 5 µM",-17.4% and -31.2%
same,inhibition,"[17]; measured here: cisplatin combination, at 0.5 µM",0.87% and -34.6%
same,inhibition,"[17]; measured here: cisplatin combination, at 5 µM",-5.11% and -24.1%
same,inhibition,[18]; at 0.5 µM,11.3% (inactive) and -10.3% (inactive)
same,inhibition,"[18]; cisplatin combination, at 0.5 µM",-7.35% and -15%
same,inhibition,"[18]; cisplatin combination, at 5 µM",-13.3% and -155%
same,inhibition,"[18]; measured here: BGB IC40 combination 0.05 uM, at 0.05 µM",5.6% and -35.5%
same,inhibition,"[18]; single agent, at 5 µM",10.4% and -13.1%
CC(C)C[C@H](NC(=O)[C@@H](O)[C@H](N)Cc1ccccc1)C(=O)O,z-score,[1],0.0206 (inactive)
same,outcome,[2],inactive
same,outcome,[4],inactive
same,AC50,[5],18.7 µM (active)
same,outcome,[6],inactive
same,AC50,[8],20.9 µM (active)
same,outcome,[9],inactive
same,outcome,[10],inactive
same,SSMD,[19],2.45
same,cell count,[19],7080
same,plate-normalised HSF1 focus index,[19],1.13 (inactive)
same,outcome,[11],inactive
same,z-score,[12],0.375 (inactive) and 0.725 (inactive)
COc1c(N2C[C@@H]3CCCN[C@@H]3C2)c(F)cc2c(=O)c(C(=O)O)cn(C3CC3)c12,z-score,[1],-1.5 (inactive)
same,outcome,[3],inactive
same,outcome,[4],inactive
same,outcome,[5],inactive
same,outcome,[6],inactive
same,outcome,[7],inactive
same,outcome,[9],inactive
same,outcome,[10],inactive
same,remaining NAD,[20],10 nM (inactive)
O=C(c1ccc(OCCN2CCCCC2)cc1)c1c(-c2ccc(O)cc2)sc2cc(O)ccc12,outcome,[2],inactive
same,outcome,[9],inactive
same,SSMD,[19],2.22
same,cell count,[19],6850
same,plate-normalised HSF1 focus index,[19],1.11 (inactive)
same,outcome,[11],inactive
same,remaining NAD,[20],10 nM (inactive)
CC(C)(S)C(N)C(=O)O (stereo unspecified),z-score,[12],-0.255 (inactive)
COc1ccc2[nH]c(S(=O)Cc3ncc(C)c(OC)c3C)nc2c1 (stereo unspecified),outcome,[1],inactive
same,outcome,[9],inactive
same,outcome,[10],inactive
same,z-score,[12],0.665 (inactive)
C[C@@H](c1ncncc1F)[C@](O)(Cn1cncn1)c1ccc(F)cc1F,z-score,[1],1.15 (inactive)
same,outcome,[3],inactive
same,outcome,[5],inactive
same,outcome,[7],inactive
same,outcome,[8],inactive
same,outcome,[9],inactive
same,outcome,[10],inactive
same,outcome,[11],inactive
same,remaining NAD,[20],10 nM (inactive)
same,z-score,[12],0.365 (inactive)
CC(=O)NC[C@H]1CN(c2ccc(N3CCOCC3)c(F)c2)C(=O)O1,z-score,[1],0.877 (inactive)
same,outcome,[2],inactive
same,outcome,[3],inactive
same,outcome,[4],inactive
same,outcome,[5],inactive
same,outcome,[6],inactive
same,outcome,[7],inactive
same,outcome,[8],inactive
same,outcome,[9],inactive
same,outcome,[10],inactive
same,outcome,[11],inactive
same,remaining NAD,[20],10 nM (inactive)
same,z-score,[12],1.22 (inactive) and -0.185 (inactive)
CC[C@H]1OC(=O)[C@H](C)[C@@H](O[C@H]2C[C@@](C)(OC)[C@@H](O)[C@H](C)O2)[C@H](C)[C@@H](O[C@@H]2O[C@H](C)C[C@H](N(C)C)[C@H]2O)[C@](C)(O)C[C@@H](C)CN(C)[C@H](C)[C@@H](O)[C@]1(C)O,outcome,[2],inactive
same,outcome,[4],inactive
same,outcome,[5],inactive
same,outcome,[6],inactive
same,outcome,[7],inactive
same,outcome,[8],inactive
same,outcome,[9],inactive
same,outcome,[10],inactive
same,remaining NAD,[20],10 nM (inactive)
same,z-score,[12],1.2 (inactive)
CC(CCCCC(=O)Nc1ccc(C(F)(F)F)cc1)NCCc1cnc[nH]1 (stereo unspecified),z-score,[1],-0.258 (inactive)
same,z-score,[12],0.675 (inactive) and -0.77 (inactive)
Cc1cccc(CCN2CCC(C(=O)c3ccc(NS(C)(=O)=O)cc3)CC2)n1,z-score,[1],-0.668 (inactive)
same,z-score,[12],0.46 (inactive) and -0.045 (inactive)
CN(C)CCOc1ccc(/C(=C(/CCCl)c2ccccc2)c2ccccc2)cc1,z-score,[1],-0.537 (inactive)
same,outcome,[3],inactive
same,outcome,[4],inactive
same,AC50,[7],20.9 µM (active)
same,outcome,[8],inactive
same,SSMD,[19],-11.1
same,cell count,[19],3260
same,plate-normalised HSF1 focus index,[19],0.417 (inactive)
same,remaining NAD,[20],10 nM (inactive)
same,z-score,[12],-2.31 (inactive)
COc1ccc(C[C@H](C)NC[C@@H](O)c2ccc(O)c(NC=O)c2)cc1,z-score,[1],-0.584 (inactive)
same,z-score,[12],-0.475 (inactive)
CCOC(=O)c1ccc(OC(=O)CCCCCN=C(N)N)cc1,z-score,[1],-0.315 (inactive)
same,outcome,[2],inactive
same,outcome,[3],inactive
same,outcome,[4],inactive
same,outcome,[5],inactive
same,outcome,[6],inactive
same,outcome,[8],inactive
same,outcome,[9],inactive
same,outcome,[10],inactive
same,z-score,[12],0.415 (inactive) and -0.085 (inactive)
